Many of the other results were omitted from the sample, so hits are more common in it than they were.
Pf Dd2 growth: qHTS Primary assay for Inhibitors of Plasmodium falciparum Dd2 growth in vitro; P. falciparum Dd2 growth, SYBR Green, 72 h; Potency, µM (titrated, usually from 28.9 µM), inactives show at the highest dose activity, negative = inhibition, hits mostly inhibitors; 4.3% of 120,000 active; active means well fitted inhibition curve with a large enough effect;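 further: plate controls were DMSO vehicle for no effect and reference drug for full effect; nearly all actives have a fitted effect of over 65% in size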
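Infected erythrocytes (Dd2, 0.3% parasitemia, 2.5% hematocrit final) are added to compound in RPMI-1640/Albumax II medium, grown 72 h at 37C in low oxygen, then lysed with saponin/Triton-X containing SYBR Green and read by fluorescence.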
An asterisk follows results filed as active; i = inactive; ! = not confirmed by another sample; [ ] = another dose, or the depositor's remark. Potency means the concentration at half of the fitted maximal effect.

SMILES	Pf Dd2 growth
O=C(Nc1ccc([C@H]2OCC(=O)N(CC3CCCCC3)[C@@H]2CO)cc1)c1ccccn1	11.2µM*
CCC(C)NC(=O)N1CCC(c2nn(CC(=O)NC)c3c2COCC3)CC1 (stereo not drawn)	25.7%[5.79 µM]
CCOC(=O)N1CCc2c(sc3c2c(=O)n(Cc2ccccc2)c(=O)n3Cc2cccc(Cl)c2)C1	11.2µM*
COc1ccccc1C(=O)Nc1ccc([C@@H](O)[C@H]2COCC(=O)N2Cc2ccc(F)cc2)cc1	-25.0%
CC[C@H]1CN(C(=O)Nc2ccccc2)CC[C@H]1CC(=O)N(C)CC#N	-20.3%[44.1 µM]
Cc1ccccc1C(=O)N1CCC2(CC1)NC(=O)N(c1ccccc1)N2	i
CC(=O)N1CCC(O)(c2csc(CN3CCc4ccccc4C3)n2)CC1	-0.8%[44.1 µM]
Cc1ccc(-n2nc3n(c2=O)CCN(C(=O)Nc2ccc(Cl)cc2)C3)cc1	i
CCc1nnc2ccc(NCc3ccccc3)nn12	6.31µM*
CCOC(=O)CSc1nc2ccc(NC(=O)c3ccc(Cl)cc3)cc2s1	-6.3%
Cn1ncc(N2CCOC(CCNC3CCC4(CCNCC4)CC3)C2)cc1=O (stereo not drawn)	-15.7%
Cn1cc(S(=O)(=O)c2cccc(Cl)c2)c(=O)c2cc(F)c(N3CCN(c4ccccc4)CC3)cc21	-0.5%
O=C1CN(C(=O)COc2ccc(Cl)cc2)C(c2ccc(F)cc2)c2cc(Cl)ccc2N1 (stereo not drawn)	10µM*
COc1cccc(N2C(=O)NC(=NC3CCCCC3)C23CCCN(C(=O)c2ccc(C)cc2)C3)c1 (stereo not drawn)	13.4%
O=C(c1cccnc1)N1CCC2(CC1)C(=NC1CCCCC1)NC(=O)N2c1cccnc1	27.7%
CN1C(=O)[C@@H]2C[C@@H](CN2Cc2ccc(F)cc2)Oc2ccccc21	-22.4%[44.1 µM]
CNC(=O)[C@@H]1C[C@H](n2cc(CNC(=O)c3ccccc3OC)nn2)CN1	14.7%
COc1cc2c(cc1OC)C(CNC(=O)c1ccccc1)N(C(=O)Nc1ccccc1F)CC2 (stereo not drawn)	i
Cc1cccc(CN2C[C@@H](C(=O)O)C[C@H](C(=O)N3CCN(C)CC3)C2)n1	-5.6%
COc1ccccc1N1CCN(CC(O)COc2cc(C)cc(C)c2)CC1 (stereo not drawn)	41.7%
O=C(c1ccccc1F)N1CCn2c(nn(-c3ccncc3)c2=O)C1	11.7%[44.1 µM]
CCCCOc1cccc(C(=O)N2CCN(CCc3ccncc3)CC2)c1	-28.7%
O=c1cc(-c2cnccn2)oc2c(Nc3ccccn3)nccc12	i
COc1ccc(Cn2c(C(=O)O)c(CNCc3ccc(SC)cc3)c3ccc(OC)cc32)cc1	7.94µM*
COc1cccc(CNC(=O)[C@H]2CCC[C@H]2NC(=O)c2cnc(C)cn2)c1	-3.3%
SMILES	Pf Dd2 growth
COCc1nc(C2CC(NC(=O)CN3C(=O)CN(C)C3=O)C2)cc(=O)[nH]1 (stereo not drawn)	-11.7%
CCOC(=O)c1ccc(NC(=O)CC2Sc3ccc(C(F)(F)F)cc3NC2=O)cc1 (stereo not drawn)	39.8%[0.594 µM]
CN1CCN(C(=O)[C@@H]2CCC[C@@H](NC(=O)c3ccc4c(c3)OCO4)CN(C)C(=O)C2)CC1	-4.3%
O=C(NCCc1ccc(Cl)cc1)C1CCCN(c2nc3ncccc3o2)C1 (stereo not drawn)	-11.8%
COc1ccc(NC(=O)c2nc(S(C)(=O)=O)ncc2N(Cc2ccc(C)cc2)Cc2ccco2)cc1Cl	10µM*
COCCN1CCCC2(CCN(C(=O)c3oc4cc(C)ccc4c3C)C2)C1=O (stereo not drawn)	-26.8%
COc1ccc(S(=O)(=O)c2c(Nc3ccc(C)cc3C)sc(C(=O)c3ccc(F)cc3)c2N)cc1	11.2µM*
O=C(CC(c1ccccc1)c1ccccc1Cl)NCc1cc2n(n1)CCNC2 (stereo not drawn)	-3.0%
CN(CC1CCOCC1)C(=O)NCc1ccco1	40.1%
O=C1NCCCCCCN(C(=O)Cc2ccccc2)[C@H]2CCCC[C@@H]12	i
Cn1ncc2c(C(=O)NCc3cccnc3)cc(-c3ccc(Cl)nc3)nc21	-23.3%
CCOC(=O)N1CCc2c(sc3c2c(=O)n(-c2ccc(Cl)cc2)c(=O)n3CC(C)C)C1	17.2%
CCO[C@H]1CN(C(=O)c2nc3ccccc3[nH]c2=O)C[C@@H]1O	i
O=C1NC2(CCN(S(=O)(=O)c3cccc(C(F)(F)F)c3)C2)N=C1c1ccccn1 (stereo not drawn)	-18.3%
Cc1cc(F)ccc1OC1CN(Cc2cccnc2)C1	6.31µM*
COc1cc2c(cc1OC)C(COc1ccccc1OC)N(C(=O)c1ccc(S(=O)(=O)N(C)C)cc1)CC2 (stereo not drawn)	i
O=C(C1CCCC1)N1CCC2(CC1)CC(c1ccccc1)=NO2	19.5%
CC[C@H]1CN(S(=O)(=O)c2ccccc2)CC[C@H]1CC(=O)N1CCOCC1	i
Cc1cccc(-c2nc(Cn3c(=O)cc(-c4ccccc4)c4c(C)nn(C)c43)c(C)o2)c1	-12.5%
CCS(=O)(=O)Nc1ccc(C)n(CC(=O)NCc2ccccc2C)c1=O	i
COc1ccc(CN2C(=O)[C@@H]3C[C@@H](CN3C)Oc3ccccc32)cc1	i
Cc1cccc(NC(=O)N2C[C@@H](F)C[C@H]2C(=O)N2CCc3ccccc3C2)c1C	7.94µM*
O=C(CN1C(=O)COc2ccc(C(=O)COc3ccc(F)cc3)cc21)NCC1CCCO1 (stereo not drawn)	i
COc1ccccc1-c1nc(C(=O)NCc2cccnc2)n2ccncc12	10µM*!
c1cnc2nc(-c3ccncc3)[nH]c2c1	-19.4%[44.1 µM]
SMILES	Pf Dd2 growth
CN1C(=O)CCc2cc(NC(=O)Cc3ccccc3Cl)ccc21	-9.9%
CC(C)C(=O)N1CCCCCCNC(=O)[C@@H]2C[C@@H](C(=O)N3CCN(c4ccccn4)CC3)C[C@@H]21	-21.1%
CCOc1ccccc1C1NC(=O)N(CC(=O)Nc2ccc(F)c(Cl)c2)C2=C1C(=O)OC2 (stereo not drawn)	-10.3%
COc1cc(CN2CCc3nc(N4CCN(C)CC4)[nH]c(=O)c3CC2)cc(OC)c1OC	i[5.79 µM]
CC1CCCCN1C(=O)CSc1n[nH]c(-c2ccccc2Cl)n1 (stereo not drawn)	7.8%
COCCNC(=O)c1ccc(OC2CCN(C(C)CCSC)CC2)c(Cl)c1 (stereo not drawn)	11.2µM*
COC(=O)c1ccc2nc(C[C@@H]3C[C@@H](C(C)C)[C@H](CNC(=O)CCCC(=O)O)C=C3C)[nH]c2c1	-28.1%
COc1ccccc1N1CCN(C(=O)Cn2c(=O)nc(-c3ccccc3)c3ccccc32)CC1	11.2µM*
CCC1Oc2ccc(NC(=O)c3ccc(Cl)cc3)cc2CN(Cc2ccc3c(c2)OCO3)C1=O (stereo not drawn)	i
CC(C)C1=NOC2(CCN(C(=O)c3ccc(Cl)cc3)CC2)C1	0.2%
CCc1ccc(-n2c(=O)c3c(C)c(C(=O)N(C)C)sc3n(Cc3cccc(C)c3)c2=O)cc1	31.1%
Cn1c(CN2CCOC[C@H]2c2ncc(-c3ccc(Cl)cc3)[nH]2)nc2ccccc21	10µM*
Cc1cccc(N2CCN(C(=O)C3CCCN(C(=O)c4cccnc4)CCC(=O)NCC3)CC2)c1 (stereo not drawn)	5.6%
Cn1cccc1C(=O)N1CCC(c2nn(C)c3c2COCC3)CC1	i[5.79 µM]
Cc1cc(NC(=O)CCCn2c(C)c3cnn(-c4ccccc4)c(=O)c3c2C)ccc1Br	11.2µM*
